# Laboratory results: PubChem BioAssay (Tox21)
# Records with an inconclusive call do not appear. Activity calls are given as the source filed them. The call rests on the fitted dose curve; in most records, active means well fitted activation curve with a large enough effect in the signal ratio in the repeat runs (not every such curve was filed as active); inconclusive means weak or mixed curves, or effect the other way; inactive means flat fitted curve, though single readings scatter; the % refers to the signal ratio.
# Assay: qHTS assay to identify small molecule agonists of the endoplasmic reticulum stress response signaling pathway (AID 1159516)
# Conditions: ESRE-bla HeLa, ER stress beta-lactamase reporter, 5 h; series mostly up to 61 µM; activation: at the top concentration
# Text: National Center for Advancing Translational Sciences [NCATS]
# NIH Chemical Genomics Center [NCGC]
# U.S. Environmental Protection Agency [EPA]
# National Institutes of Environmental Health Sciences [NIEHS]
# National Toxicology Program [NTP]
# U.S. Food and Drug Administration [FDA]
# Endoplasmic Reticulum (ER) plays an important role in cellular signaling, protein folding/maturation, stress response, lipid biosynthesis, calcium storage and release etc. Under stress conditions, proteins in ER misfold or unfold, and leading to the expression of ER stress responsive genes. ER stress has been associated with a variety of pathophysiological conditions such as cancer, inflammation, neurodegenerative diseases, diabetes, ischemic heart disease etc. To identify the compounds that induce ER stress response, an ER stress reporter cell line, CellSensor ESRE-bla HeLa (Life Technologies, Carlsbad, CA) containing a beta-lactamase reporter gene under control of the Endoplasmic reticulum Stress Response Element (ESRE) was used to screen Tox21 10K compound library.
# Tox21 Assay Protocol Summary:
# ESRE-bla HeLa cells were dispensed at 1,500 cells/6 uL of assay medium per well into black wall/clear-bottom 1536-well plates using a Multidrop Combi (ThermoFisher Scientific, Waltham, MA) dispenser. After the assay plates were incubated at 37 C and 5% CO2 for an overnight, 23 nL of compounds dissolved in DMSO, positive controls or DMSO only was transferred to the assay plate by a Pintool station (Kalypsys, San Diego, CA). The assay plates were incubated at 37 C and 5% CO2 for 5 hr. One uL of LiveBLAzer B/G FRET substrate (Life Technologies) was added using a Flying Reagent Dispenser (Aurora Discovery, San Diego, CA) and the plates were incubated at room temperature for 2 hr. Fluorescence intensity (405 nm excitation, 460 nm and 530 nm emissions) was measured using an Envision plate reader (PerkinElmer, Shelton, CT).
# On the % scale 0 is the no-effect control and ±100 the full control effect.
row,SMILES,activation
1,O=C(O)c1ccc2c(c1)nc(C(=O)NC1CCN(C3CC3)CC1)n2Cc1cc(-c2ccc(Cl)s2)on1,-6.71% [at 28.5 µM] (inactive)
2,CC(CC(C#N)(c1ccccc1)C(C)C)N(C)C (stereo not given),1.28% (inactive)
3,O=[N+]([O-])c1ccc(Cl)cc1Cl,0.362% (inactive)
4,O=c1[nH]nc(-c2ccc([N+](=O)[O-])o2)o1,-1.59% (inactive)
5,CC(=O)Nc1ccccc1O,-2.49% (inactive)
6,COc1ccc(C(=O)c2ccc(C)cc2)c(O)c1,-3.71% [at 78.8 µM] (inactive)
7,Oc1ccc(Oc2ccccc2)cc1,2.43% (inactive)
8,CC(C)C[C@H](NC(=O)[C@H](Cc1ccccc1)NC(=O)c1cnccn1)B(O)O,5.15% (inactive)
9,CCCCCCCCOCCCN,4.41% (inactive)
10,OCCCO,1.11% [at 78.8 µM] (inactive)
11,CCCCOC(=O)CC#N,0.667% [at 78.8 µM] (inactive)
12,CCc1c(C)[nH]c2c1C(=O)C(CN1CCOCC1)CC2 (stereo not given),0.437% (inactive)
13,CC(C)(Cc1c[nH]c2ccccc12)NCC(O)COc1ccccc1C#N (stereo not given),1.1% (inactive)
14,O=Cc1ccc([N+](=O)[O-])cc1,-3.68% [at 78.8 µM] (inactive)
15,O=C(O)c1cccc(C(=O)O)c1C(=O)O,1.38% [at 78.8 µM] (inactive)
16,O=S(=O)(O)c1cc(Cl)c(Cl)cc1Cl,0.941% (inactive)
17,CCOC(OCC)OCC,-5.24% (inactive)
18,Cc1c(Cl)cccc1Nc1ccccc1C(=O)O,-2.26% (inactive)
19,O=C(OCCOCCOCCOC(=O)c1ccccc1)c1ccccc1,-5.49% (inactive)
20,C1CCN(CN2CCCCC2)CC1,2.74% (inactive)

row,SMILES,activation
1,C[C@]12CCC(=O)C=C1[C@@H]1C[C@@H]1[C@H]1[C@@H]3[C@@H]4C[C@@H]4[C@@]4(CCC(=O)O4)[C@@]3(C)CC[C@@H]12,-5.3% (inactive)
2,CCOc1ccc(NC(C)=O)cc1N,3.34% [at 78.8 µM] (inactive)
3,C/C(=C(\CCO)SS/C(CCO)=C(\C)N(C=O)Cc1cnc(C)nc1N)N(C=O)Cc1cnc(C)nc1N,1.16% (inactive)
4,Clc1nc2ccccc2nc1Cl,-6.54% [at 78.8 µM] (inactive)
5,CC(C)CCCCCCCOC(=O)c1ccc(C(=O)OCCCCCCCC(C)C)c(C(=O)OCCCCCCCC(C)C)c1,-0.917% (inactive)
6,CCCCCC1CCC(=O)O1 (stereo not given),0.486% (inactive)
7,CC(C(=O)O)c1ccc2c(c1)Cc1cccnc1O2 (stereo not given),-2.53% (inactive)
8,COc1ccc(C(=O)Nc2ccccc2)cc1[N+](=O)[O-],4.25% [at 78.8 µM] (inactive)
9,CCCC1CCCC(=O)O1 (stereo not given),-1.43% (inactive)
10,Nc1ccccc1Nc1ccccc1,-1.45% (inactive)
11,CC(C)(O)C(=O)O,3.8% (inactive)
12,CCc1ccc(C(=O)C(C)CN2CCCCC2)cc1 (stereo not given),-2.05% (inactive)
13,O=C(O)c1cc(C(=O)O)c(C(=O)O)cc1C(=O)O,3.84% (inactive)
14,FC1(F)C(F)(F)C(F)(F)C2(F)C(F)(C1(F)F)C(F)(F)C(F)(F)C1(F)C(F)(F)C(F)(F)C(F)(F)C(F)(F)C12F (stereo not given),2.95% (inactive)
15,CCCCCCCCCCCCSC#N,-3.68% (inactive)
16,O=C(O)c1ccc(O)c(O)c1,0.643% (inactive)
17,O=C(O)CCc1nc2ccccc2[nH]1,-1.13% (inactive)
18,CC(C)(C)c1ccc(CCC=O)cc1,-1.85% (inactive)
19,CCC(CC)C(=O)O,1.47% (inactive)
20,O=C(c1ccco1)N1CCNCC1,0.0273% (inactive)
